{
  "source": "PubChem BioAssay AID1578",
  "about": "(Sanford-Burnham Center for Chemical Genomics, 2009)",
  "note": "Where “and” joins values, the source holds several entries; their conditions need not be identical. Equal values may be shown once. The whole screen tested about 290,000 compounds, of which about 3,000 (1%) were called active. The sample holds actives, similar compounds and a random draw of the others, so the mix is not that of the screen. A number with no mark means an inactive call. Rule as the data show it: active = inhibition mostly above about 36% (no sharp cut-off); inactive = mostly below about 34%.",
  "data": [
    {"experiment": "inhibition of NOD1-driven NF-kB reporter – cell-based, luminescence, uHTS, primary screen (AID 1578);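 also: HEK-293T reporter cells stimulated with the NOD1 agonist gamma-tri-DAP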", "settings": "NOD1-driven NF-kB luciferase reporter cells, at 4 µM, active compounds read high", "values": [
      {"smiles": "Cn1ccs/c1=N\\C(=O)Nc1cccc(Cl)c1", "inhibition": "110% (active)"},
      {"smiles": "CCOC(=O)CNC(=O)CSc1ncnc2c1cnn2-c1ccccc1", "inhibition": "-10.2%"},
      {"smiles": "Cc1ccsc1C(=O)NNC(=O)C1C2C=CC(C2)C1C(=O)O", "note": "(configuration not stated)", "inhibition": "72.2% (active)"},
      {"smiles": "Cn1c(N)c(C(=O)COC(=O)c2ccc(Cl)c(S(=O)(=O)N3CCCCC3)c2)c(=O)n(C)c1=O", "inhibition": "64.3% (active)"},
      {"smiles": "O=C1/C(=C\\c2ccc3c(c2)OCO3)CCC/C1=C/c1ccc2c(c1)OCO2", "inhibition": "-48%"},
      {"smiles": "Cc1ccc(Cl)cc1N1CCN(Cc2nnnn2Cc2ccco2)CC1", "inhibition": "-5.9%"},
      {"smiles": "Cc1nc2sc(C(N)=O)c(N)c2c(C)c1CC(=O)c1ccccc1", "inhibition": "84.2% (active)"},
      {"smiles": "COc1ccc(/C=N/NC(=O)C2C3CCCCC32C)cc1OC", "note": "(configuration not stated)", "inhibition": "47.1% (active)"},
      {"smiles": "Cc1nn2c3ccccc3n(CC(=O)c3cccs3)c2nc1=O", "inhibition": "19.3%"},
      {"smiles": "COc1cc(CN2CCCCCC2)cc(OC)c1OC", "inhibition": "-23%"},
      {"smiles": "O=Nc1c(O)n(Cc2cccc(Cl)c2)c2ccccc12", "inhibition": "34.1%"},
      {"smiles": "CC1CCN(c2nc(-c3ccccc3)c(C#N)c(=O)[nH]2)CC1", "inhibition": "34.5%"},
      {"smiles": "CC1CCc2sc3ncnc(N4CCN(C)CC4)c3c2C1", "note": "(configuration not stated)", "inhibition": "13.5%"},
      {"smiles": "COc1ccc(Cn2c(=O)[nH]c3cc(C(=O)N4CCN(c5ccccn5)CC4)ccc3c2=O)cc1", "inhibition": "-10.7%"},
      {"smiles": "Cc1ccc(C(=O)Nc2nnc(S(=O)(=O)N3CCCCCC3)s2)cc1", "inhibition": "-23.3%"},
      {"smiles": "OCCN1CCN(c2nc(-c3ccccc3)c3cc(Br)ccc3n2)CC1", "inhibition": "-12.3%"},
      {"smiles": "C(=C1/CCCC2=C1Nc1ncnn1C2c1ccccc1)/c1ccccc1", "note": "(configuration not stated)", "inhibition": "3.1%"},
      {"smiles": "CC(C)OC(=O)c1cc2c(=O)[nH]c(C(Cl)(Cl)Cl)nc2o1", "inhibition": "-25.8%"},
      {"smiles": "CCOc1ccc(NC(c2ccccc2)P(=O)(OC)OC)cc1", "note": "(configuration not stated)", "inhibition": "73.2% (active)"},
      {"smiles": "COc1ccc(CNC(=S)Nc2ccccc2-c2ccccc2)cc1", "inhibition": "-26.8%"},
      {"smiles": "CCOC(=O)C1CCCN(C(=O)CCNS(=O)(=O)c2cc(Br)cnc2N)C1", "note": "(configuration not stated)", "inhibition": "-11.8%"},
      {"smiles": "COC(=O)c1c(N2C(=O)Nc3ccccc3N2O)sc(C)c1C", "inhibition": "-21.8%"},
      {"smiles": "COc1ccc(Nc2ncc(C(=O)N3CCN(c4ccccc4OC)CC3)c3ccccc23)cc1", "inhibition": "52.5%"},
      {"smiles": "O=[N+]([O-])c1cccc(-c2nc(-c3cccs3)c(-c3cccs3)[nH]2)c1", "inhibition": "26.4%"},
      {"smiles": "O=C(NCc1ccccc1)c1ccc(Cn2cc(C(F)(F)F)ccc2=O)cc1", "inhibition": "-8.1%"},
      {"smiles": "Cc1ccc(C)c(C(=O)CN2C(=O)c3ccccc3S2(=O)=O)c1", "inhibition": "9.1%"},
      {"smiles": "CCC(CC)c1nnc(NC(=O)c2ccc(N3CCCC3=O)cc2)s1", "inhibition": "-14.4%"},
      {"smiles": "Cc1cc(N=CC2=C(O)CC(C)(C)CC2=O)no1", "inhibition": "13.1%"},
      {"smiles": "COc1ccc(CNc2ncnc3sccc23)cc1", "inhibition": "41.7%"},
      {"smiles": "CCNC(=S)N(Cc1ccc2c(c1)OCO2)C1CC(=O)N(c2ccc(F)cc2)C1=O", "note": "(configuration not stated)", "inhibition": "-9.3%"},
      {"smiles": "COc1ccc(NC(=O)c2ccc(C(=O)c3ccccc3)o2)cc1", "inhibition": "-21.8%"},
      {"smiles": "Nc1nc(SCC(=O)N2CCCCC2)[nH]c(=O)c1NC(=O)c1cccs1", "inhibition": "-15.7%"},
      {"smiles": "N#C/C(=C(/O)c1ccccc1F)c1nc2cc(C(F)(F)F)ccc2s1", "inhibition": "-28.9%"},
      {"smiles": "Cc1ccc(C(=O)NS(=O)(=O)c2ccc(C)cc2)cc1", "inhibition": "-2.7%"},
      {"smiles": "CCN(CC)Cc1c(O)ccc2c([N+](=O)[O-])c(C)n(-c3ccc(OC)cc3)c12", "inhibition": "-5.7%"},
      {"smiles": "CCCc1nn2c(N)c(/C=C3\\C=Nc4ccccc43)c(=O)nc2s1", "inhibition": "-56% and -14.1%"},
      {"smiles": "COc1ccc(/C=N/NC(=O)c2ccc(Br)cc2)c(OC)c1", "inhibition": "-40.4%"},
      {"smiles": "CCN(CC)CCCNC(=O)C1c2ccccc2C(=O)N(C)C1c1ccc(OC)cc1", "note": "(configuration not stated)", "inhibition": "99.8% (active)"},
      {"smiles": "O=C(CCCn1cnc2ccccc2c1=O)Nc1ccccc1F", "inhibition": "-9.5%"},
      {"smiles": "CNC(=S)NCCc1ccc(OC)c(OC)c1", "inhibition": "24.7%"},
      {"smiles": "c1ccc(Sc2cccc3ccccc23)c(CNC2=NCCN2)c1", "inhibition": "-31.1%"},
      {"smiles": "Cc1ccc(CC2C(=O)N(c3cc(Cl)ccn3)C(=O)C2C)cc1", "note": "(configuration not stated)", "inhibition": "-9.5%"},
      {"smiles": "CC1(C)Cc2ccccc2-c2nc3n(c(=O)c21)CCS3", "inhibition": "-12.8%"},
      {"smiles": "S=C(NCc1ccc(Cl)cc1)NN1CCOCC1", "inhibition": "-24.6%"},
      {"smiles": "ON1C(c2ccc(Cl)cc2Cl)N(O)[C@H]2CCCC[C@H]21", "note": "(some centres not stated)", "inhibition": "-8.4%"},
      {"smiles": "O=[N+]([O-])c1ccc(-c2cnc3ccccc3n2)cc1", "inhibition": "-42.9%"},
      {"smiles": "O=C(c1cc(F)ccc1F)C1CCCN(C(=O)CCN2CCCCO2)C1", "note": "(configuration not stated)", "inhibition": "-29.2%"},
      {"smiles": "COc1ccc(NC(=S)Nc2ccccn2)cc1", "inhibition": "6.6%"},
      {"smiles": "[O-]/[N+](=C/c1ccc(F)cc1)c1ccc(Cl)cc1", "inhibition": "-85.9%"},
      {"smiles": "CCN1CCN(c2ncnc3sc(C)c(-c4ccccc4)c23)CC1", "inhibition": "-8.6%"},
      {"smiles": "O=C1ON=C(c2ccccc2)/C1=C/c1ccc(-c2ccccc2[N+](=O)[O-])o1", "inhibition": "46.2%"},
      {"smiles": "CCOc1cc(Br)cc(/C=C2\\SC(=Nc3ccccc3)NC2=O)c1O", "inhibition": "-86.1%"},
      {"smiles": "Cc1cccc(C)c1NC(=O)C(C)N1CCCC1", "note": "(configuration not stated)", "inhibition": "5.2%"},
      {"smiles": "CCN(CC)C(=O)c1ccc(Nc2nnc(-c3ccc(O)cc3)c3ccccc23)cc1", "inhibition": "72.7% (active)"},
      {"smiles": "CC(C)NC(=S)N1CCN(Cc2ccc3c(c2)OCO3)CC1", "inhibition": "-10.8%"},
      {"smiles": "Cc1cc(=O)oc(C)c1C(=O)OCC(=O)c1ccc(Cl)cc1", "inhibition": "79.2% (active)"},
      {"smiles": "Cc1nc(NCc2ccco2)c2c(C)c(C)sc2n1", "inhibition": "97.6% (active)"},
      {"smiles": "O=C(Nc1ccc2c(c1)nc1n2CCN(Cc2ccccc2)C1)c1cccs1", "inhibition": "89.9% (active)"},
      {"smiles": "COc1ccc(CNc2cccc3[nH]c(C(F)(F)F)nc23)cc1", "inhibition": "6%"},
      {"smiles": "Cc1ccc(C)c(NC(=O)CN(C)C(=O)CSC(C)C(=O)Nc2cc(C)on2)c1", "note": "(configuration not stated)", "inhibition": "-0.8%"},
      {"smiles": "O=c1c2c(nc3cc(-c4ccc(F)cc4)[nH]n13)CCCC2", "inhibition": "-40.5%"},
      {"smiles": "Cc1ccnc(Cc2ccccc2)n1", "inhibition": "-4.5%"},
      {"smiles": "Nc1nc(-c2ccc(NC(=O)c3ccco3)cc2)cs1", "inhibition": "-4.3%"},
      {"smiles": "O=C(c1ccc(Br)cc1)N(c1ccccn1)C1CCCCC1", "inhibition": "-12.8%"},
      {"smiles": "CCCCC(c1nnnn1CC1CCCO1)N1CCN(c2ccccc2)CC1", "note": "(configuration not stated)", "inhibition": "-34.5%"},
      {"smiles": "O=C(Cc1ccc(Cl)cc1Cl)Nc1ccncc1", "inhibition": "42.8%"},
      {"smiles": "Nn1cnnc1N/N=C/c1ccc(Cl)cc1Cl", "inhibition": "-3.2%"},
      {"smiles": "C=CCn1c(SCCOc2ccc(OC)cc2)nnc1C(C)NC(=O)c1ccc(OC)cc1", "note": "(configuration not stated)", "inhibition": "5.8%"},
      {"smiles": "COc1ccc(CNC(=O)CC(C)CC2=NS(=O)(=O)c3ccccc3N2)cc1", "note": "(configuration not stated)", "inhibition": "-5.1%"},
      {"smiles": "Clc1ccc(NNc2ccnc3cc(Cl)ccc23)cc1", "inhibition": "-35.6%"},
      {"smiles": "CC1=CC(=C2C(=O)c3ccccc3C2=O)C=C(C)N1C", "inhibition": "-1.3%"},
      {"smiles": "NS(=O)(=O)c1ccc(NC(=S)Nc2ccn(Cc3cccc4ccccc34)n2)cc1", "inhibition": "56.6% (active)"},
      {"smiles": "Nc1ccc(C(=O)n2c3ccccc3c3ccccc32)cc1", "inhibition": "75.2% (active)"},
      {"smiles": "COc1cccc(C(CNC(=O)C(c2ccccc2)c2ccccc2)N(C)C)c1", "note": "(configuration not stated)", "inhibition": "-20.7%"},
      {"smiles": "O=C(O)c1cccc(CN2C(=O)S/C(=C/c3cccc([N+](=O)[O-])c3)C2=O)c1", "inhibition": "1.5%"},
      {"smiles": "O=c1c2ccccc2nc2n1CCS2", "inhibition": "-2.5%"},
      {"smiles": "COc1ccc(Cc2nc3ccc(C(=O)N4CCCC4)cc3o2)cc1OC", "inhibition": "1.3%"},
      {"smiles": "COc1cc(OC)cc(C(=O)NC2CC(C)(C)NC(C)(C)C2)c1", "inhibition": "83% (active)"},
      {"smiles": "O=C(Nc1ccc2c(c1)OCO2)Nc1ccc2c(c1)OCO2", "inhibition": "-34.2%"},
      {"smiles": "COc1ccc(NC(=O)Nc2nnc(-c3cccs3)s2)cc1", "inhibition": "-3%"},
      {"smiles": "O=C(COc1ccc(Cl)cc1)Nc1ncc([N+](=O)[O-])s1", "inhibition": "73.5% (active)"},
      {"smiles": "CSc1ccc(/C=N/S(=O)(=O)c2ccccc2)cc1", "inhibition": "3.8%"},
      {"smiles": "Cc1ccc(NC(=O)/C(C#N)=C/c2ccccc2C(F)(F)F)cc1", "inhibition": "-32.5%"},
      {"smiles": "CCc1nn2c(N)c(/C=C3\\C=Nc4ccccc43)c(=O)nc2s1", "inhibition": "-37.5% and 2.9%"},
      {"smiles": "COc1ccc(C(=O)NC(=S)N(C)Cc2ccccc2)cc1Br", "inhibition": "45% (active)"},
      {"smiles": "CCN1CCN(c2nc3ccccc3nc2C(C#N)C(=O)OC2CCCCC2)CC1", "note": "(configuration not stated)", "inhibition": "81.8% (active)"},
      {"smiles": "CCc1nnc(NC(=O)CC23CC4CC(CC(Br)(C4)C2)C3)s1", "inhibition": "-2.7%"},
      {"smiles": "CCc1ccc(NC(=O)C(=O)NCCN2CCN(Cc3ccc([N+](=O)[O-])cc3)CC2)cc1", "inhibition": "12.5%"},
      {"smiles": "COc1ccc(C)cc1Nc1n[n+](-c2ccccc2)c(-c2ccc(NC(C)=O)cc2)s1", "inhibition": "-19%"},
      {"smiles": "c1ccc(-n2c(SCC3CCCCO3)nnc2-c2cnccn2)cc1", "note": "(configuration not stated)", "inhibition": "11.8%"},
      {"smiles": "CCc1nnc(NC(=O)CCC(=O)N2CCC(Cc3ccccc3)CC2)s1", "inhibition": "-19.4%"},
      {"smiles": "Cc1cnc(C)c(N2CCN(Cc3nc(-c4cccc(F)c4F)oc3C)CC2)n1", "inhibition": "-26.1%"},
      {"smiles": "CCc1cccc2c(C(=O)COC(=O)c3c(C)noc3C)c[nH]c12", "inhibition": "92.9% (active)"},
      {"smiles": "CC1(C)Cc2c(sc3c2c(=N)n(Cc2ccco2)c(=O)n3CC(=O)Nc2ccc(Cl)cc2)CO1", "inhibition": "1%"},
      {"smiles": "O=C(CCN1CCN(Cc2ccccc2)CC1)Nc1ccccc1Cl", "inhibition": "-19.8%"},
      {"smiles": "COc1ccc(C2NC(=O)NC3=C2C(=O)CCC3)cc1", "note": "(configuration not stated)", "inhibition": "-30.7%"},
      {"smiles": "CCc1ccccc1NC(=O)CCc1c(C)nn(-c2ccc(N3CCOCC3)nn2)c1C", "inhibition": "20.1%"}
    ]}
  ]
}
